The values below come from PubChem BioAssay (NCATS).

Results filed as inconclusive are left out. Entries that show only a call come without a potency. The source made the active and inactive calls. Calls come from the whole dose curve; as a rule, active = well fitted activation curve with a large enough effect; inconclusive = small, poorly fitted or top-dose-only effect, or another doubt; inactive = no such curve, though single readings can be large or run the other way.
Potency is the fitted concentration of half-maximal effect.

The assay addresses Rap guanine nucleotide exchange factor 3 (Homo sapiens) (UniProt O95398). Description: Counterscreen qHTS for agonist of cAMP-regulated guanine nucleotide exchange factor 3 (EPAC1) (AID 1645889). Note: nearly all actives have a fitted effect of over 40% in size. To be noted: EPAC1 Rap1B-BODIPY-GDP exchange, fluorescence; series mostly up to 154 µM. Put shortly:
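Rap1B–BODIPY-GDP (250 nM) with 50 uM GDP; compounds pin-transferred to 9.74 nM–152 uM final (activator) or from 7.32 nM upwards (inhibitor). Fluorescence Ex/Em 480/540 nm read at 5 and 30 min, then after adding cAMP or buffer, at room temperature.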
As for `COCCN(CCOC)Cc1cc(=O)oc2cc(C)cc(C)c12`, the Potency result was “inactive”. Take `O=C(O)CCCN1C(=O)/C(=C/c2cn(-c3ccccc3)nc2-c2cccs2)SC1=S`: the Potency is 15.8 µM (active). Regarding `c1ccc(CNc2c(-c3cccc(SC4CCCCC4)c3)nc3ccccn23)cc1`, the activation was 4.1% [at 30.8 µM] (inactive). Take `COC(=O)c1ccc2nc(-c3ccc(OC)c(OC)c3)c(CC3CCCCC3)n2c1`: the Potency entry was “inactive”. For the compound `Cc1cc(C)c2c(c1)OC(=O)CC2c1ccccc1C` (centres undefined), the Potency entry is “inactive”. In the case of `O=C(O)c1cnn(-c2nc(-c3ccc(Cl)c(Cl)c3)cs2)c1C(F)(F)F`, the Potency entry is “inactive”. Turning to `Cc1ccc(C2(c3noc(CN(C)CC4CCCCO4)n3)CCCC2)cc1` (centres undefined), the activation is -0.372% [at 30.8 µM] (inactive). In the case of `COC(=O)c1ccc2nc(-c3ccc(F)cc3)c(CC3CCCCC3)n2c1`, the activation is 6.82% [at 30.8 µM] (inactive). Regarding `COc1ccc2cc(S(=O)(=O)N3CCCC3)ccc2c1`, the activation was 13.3% [at 30.8 µM] (inactive). Take `Cc1ccc2cccc(Oc3nnnn3-c3ccccc3)c2n1`: the Potency entry was “inactive”. `CC1CN(c2nc3ccccc3cc2-c2ccccc2)CC(C)O1` (centres undefined): the Potency result is “inactive”.

`CC(C)CN(C(=O)c1ccco1)c1nc2ccccc2s1`: the Potency result was “inactive”. On to `CCOC(=O)C1Oc2ccccc2C(c2ccc(F)cc2)=C1C(=O)OC` (centres undefined), for which the activation is 13.2% [at 30.8 µM] (inactive). As to `CC(OC(=O)c1ccccc1Oc1ccccc1)C(=O)NC1CC1` (centres undefined), the Potency result is “inactive”. In the case of `Cc1ccc(C2(c3noc(CN(C)Cc4ccccn4)n3)CCCC2)cc1`, the activation was 1.73% [at 30.8 µM] (inactive). The same measure, in the same setting: next, `CC1CN(c2nc(-c3ccccc3)nc3ccccc23)CC(C)O1` (centres undefined): 21.3% [at 30.8 µM] (inactive).

`COc1ccc(S(=O)(=O)Nc2ncccc2C)c2ccccc12`: the Potency entry was “inactive”.

For `COc1ccc(S(=O)(=O)N2CCCC2)c2ccccc12`, the activation was 9.58% [at 30.8 µM] (inactive). For the compound `CCCCC1=C(C(=O)OCC)C(C(=O)OCC)Oc2ccccc21` (centres undefined), the Potency entry was “inactive”. Take `CCC(=O)OC1CC(C)N(C(=O)c2ccccc2)c2ccc(C)cc21` (centres undefined): the Potency result was “inactive”. On to `Cc1ccc(C2N(c3ccc(Cl)cc3)C(=O)N3CCCN23)cc1` (centres undefined), for which the Potency result was “inactive”. On to `CCOc1cc(C)c(S(=O)(=O)N2CCCCC2)cc1C`, for which the Potency entry is “inactive”. On the same count and under the same terms, the same measure for `Cc1cccc2c1NC(=O)C2(O)N1CCCC(C)C1` (centres undefined): “inactive”; for `COc1ccc(-c2ccc(CCC(=O)O)n2-c2ccc(Cl)cc2C)cc1`: “inactive”.
